The values that follow come from ChEMBL document CHEMBL4513216, “Probing the Open Global Health Chemical Diversity Library for Multistage-Active Starting Points for Next-Generation Antimalarials” (ACS Infect Dis, 2020).

Hit rate of the full screen: of about 69,000 compounds, about 8,600 (12%) showed an effect of 50% or more. This is one part of a sample in which strong results are shown more often than they occur.

The assay relates to Plasmodium berghei. The assay can be described thus: Screen against P. berghei liver stage (PbLuc), transformed with Luciferase, at 10uM. Type of assay: functional, HepG2. Conditions: tested at 10 uM.
For the molecule `CNc1cc(C2CCCN2Cc2ccc(OCC(=O)O)cc2)ccn1` (stereo not drawn), the INHIBITION was -17.7%.

`CNc1cc(C2CN(CC(=O)N(C)C)CCO2)nc(C)n1` (stereo not drawn): the INHIBITION is given as 14.7%. With `CCN(CC)C(=O)[C@@H]1C[C@H](N)CN1c1noc(-c2ccccc2)n1` the figure was 9.04%.

As to `O=C(NCc1cn2c(n1)SCC2)c1cn(CCN2CCCCC2)nn1`, the INHIBITION worked out at 21%.

As to `CC(C)Cn1cc2nc(N)[nH]cc-2c1=O`, the INHIBITION is 29.2%.

`CCc1nnc2n1CCN(CC(O)c1ccc3c(c1)OCCO3)C2` (stereo not drawn): the INHIBITION is on record as 22.333%. With `c1cc(-c2cn[nH]c2)ccc1CN1CCCCC1` the figure was 10.6%; with `Cc1ccoc1C(=O)N1CC[C@H]2C[C@H](c3nnc(C4CC4)o3)O[C@@H]2C1`, 54.8%.

Consider `CN1CCN(C2CCN(c3cnc4ccccc4n3)CC2)C1=O`, for which the INHIBITION is reported as 76.5%.

As to `Cc1ccc(C#N)c(N2CCCC(c3nccn3Cc3cscn3)C2)n1` (stereo not drawn), the INHIBITION is on record as 56.7%.

With `CCC(C)NC(=O)Nc1cccc(OCC#N)c1` (stereo not drawn), the INHIBITION was determined as 5.29%. In the case of `CS(=O)(=O)NC1(CCc2ccc(NC(=O)C3CC3)nc2)CCCCC1`, the INHIBITION worked out at 40.6%. With `CNS(=O)(=O)c1ccc(CNC(=O)NCC2CCC2)cc1`, the INHIBITION was found to be -75.2%. Take `Cc1nnsc1CN1C[C@H]2CC[C@@H](C1)N(Cc1ccccc1)C2`: the INHIBITION was found to be 60%. Under `Cc1nc(-c2ccc(S(=O)(=O)N3CCC4(CC3)OCCO4)cc2)co1` stands 48.4%.

In the case of `O=C(Cc1cccs1)N1CCC(O)(CN2CCc3ccccc3C2)C1` (stereo not drawn), the INHIBITION was 38.2%.

As to `CCS(=O)(=O)NCC(=O)Nc1cc(CC(C)(C)C)n[nH]1`, the INHIBITION is listed as -10.7%.

Consider `CN(C)C(=O)N1CC[C@@H](c2ccc3ccccc3c2)[C@H](O)C1`, for which the INHIBITION was 2.18%. With `O=C1CCN(C(=O)CCc2ccc(Cl)cc2Cl)CCN1` the figure was 4.97%; with `C1CCC(CNC2CCCN(Cc3noc(C4CC4)n3)C2)CC1` (stereo not drawn), 31.6%; with `Cc1ccccc1N1CC2(CCN(S(=O)(=O)c3cccs3)C2)CC1=O` (stereo not drawn), 35.7%. With `COCCN(Cc1cnn(C)c1)C(=O)C1COc2c(cccc2OC)C1` (stereo not drawn) the figure was 22.3%; with `O=C(NCc1cccnc1)[C@@H]1C[C@@H]2CCN(c3ncc(F)cn3)C[C@@H]2O1`, -9.71%.

Take `Cc1ccn(-c2ccc(NCc3cccnc3N3CCCCC3)nn2)n1`: the INHIBITION is 34.4%. For `c1nc(N2CCCCC2Cn2cncn2)c2ccsc2n1` (stereo not drawn), the INHIBITION was 45.8%.

As to `CC(C)CN(Cc1ccc(O)c(C(=O)O)c1)Cc1ccccn1`, the INHIBITION is 43.9%. `O=C([C@@H]1COC[C@H]2CN(C3CCOCC3)C[C@H]21)N1CCOCC1`: the INHIBITION is on record as -5.69%. With `Cn1cc(S(=O)(=O)N2CCCC2Cn2ccnc2)cn1` (stereo not drawn) the figure was 34.4%; with `O=C1NC(=O)c2c3c(nc(O)c21)CCCC3`, 29.3%; with `O=C1CCNc2cc3c(cc2CN1CC1CC1)OCO3`, 13.1%. As to `COCC(=O)N(C)Cc1ccc(Cl)c(Cl)c1`, the INHIBITION is listed as -11.1%. With `CCOC1COC2(CCN(Cc3cccc(F)c3)CC2)C1` (stereo not drawn) the figure was 31.6%. Turning to `CNc1nc(CNC(=O)Nc2ccc([S+](C)[O-])c(F)c2)cs1` (stereo not drawn), the INHIBITION turned out to be 22.955%. With `CC(Cn1cc(Br)cn1)C(=O)Nc1ccc(Br)cn1` (stereo not drawn) the figure was 81%; with `CC(=O)N1CCC(c2noc(C3CCC(=O)N3)n2)CC1` (stereo not drawn), 18.4%; with `CCNC(=O)[C@@H]1C[C@H](N)CN1C(=O)c1cccc(CCC(C)(C)O)c1`, 17.5%. Take `CN(Cc1ccco1)C(=O)C1CSCN1C(=O)C1CCC1` (stereo not drawn): the INHIBITION is on record as -16%. With `CN1CCCC1c1cncc(C(=O)NCc2ccccc2)n1` (stereo not drawn) the figure was 40.6%. Consider `Cc1noc([C@H]2C[C@@H]3CCN(CC4CC4)C[C@H]3O2)n1`, for which the INHIBITION worked out at -5.29%. For `COc1ncnc2c1CCN(Cc1cccs1)CC2`, the INHIBITION is listed as -0.804%.

For `Cc1cccc(N(CC(=O)N2CCCCC2)Cc2ccno2)c1`, the INHIBITION is given as 36.2%. Under `COc1ccc(-c2c(C)nn3c(=N)c(C#N)n[nH]c23)cc1OC` stands 85%; under `COc1ccc2cc(C3CN(C(=O)C4CCOCC4)CCO3)ccc2c1` (stereo not drawn), 66.8%; under `Cn1cnc(S(=O)(=O)NCC(C)(O)c2ccc3c(c2)OCO3)c1` (stereo not drawn), 52.5%. Under `Cc1ccc(C(=O)O)c(N2Cc3cnc(C(C)(C)C)nc3C2)n1` stands -7.27%; under `CN(Cc1ccco1)C[C@H]1OC[C@@H]2CCN(Cc3ccccn3)C[C@@H]21`, -14.7%; under `CN(C)CCOCC1CN(C(=O)c2ccnnc2)Cc2ccnn2C1` (stereo not drawn), 39.8%. For `Cc1nc(COC[C@H]2CC[C@H]3NCC[C@H]3O2)cs1`, the INHIBITION turned out to be 51.2%.

With `COCCN1CC[C@]2(CN(Cc3ccccn3)C[C@H]2C)C1=O`, the INHIBITION was -2.03%. Take `Cc1ccc(C(=O)N2CCC3(CC2)CC(c2ccccc2)C(=O)N3)cn1` (stereo not drawn): the INHIBITION amounted to 30.5%. With `Cn1cc(C2CCCN2C(=O)COCCOc2ccccc2)cn1` (stereo not drawn) the figure was 44.1%; with `CSc1nccc(N2CCC(=O)N(CC3CC3)C(C(C)C)C2)n1` (stereo not drawn), 7.43%. Take `Cc1cnc(C)c(N2CCCC(CC3CC3)(C(=O)O)C2)n1` (stereo not drawn): the INHIBITION was 57.5%. Regarding `CCc1cccc(OC2CN(C(=O)[C@@H](N)[C@@H](C)O)C2)c1`, the INHIBITION is listed as 62.4%. As to `Fc1ccc(C(CNc2ccncn2)N2CCCCC2)cc1` (stereo not drawn), the INHIBITION was 5.03%. With `CCNC(=O)C(C)NC(=O)c1cnc(-c2ccc(C)cc2C)s1` (stereo not drawn), the INHIBITION was 50.5%.

With `Cc1cc(CN2CC[C@H]3C[C@H](C(=O)N4CCC(C)CC4)O[C@H]3C2)no1`, the INHIBITION was found to be 34.7%. Consider `CNc1ncccc1C(=O)N1CCN(Cc2ccc(C)cc2)C(=O)C1C` (stereo not drawn), for which the INHIBITION is on record as -11.5%.

With `CCCN(CCO)C(=O)C1CCC(=O)N(CCc2ccc(Cl)cc2)C1` (stereo not drawn), the INHIBITION stood at -39.9%. On to `COc1ccc(C2CCCN2c2cnccn2)c(OC)c1` (stereo not drawn), for which the INHIBITION is 31.6%. Under `Cc1c(C(C)N)cnn1-c1ccccn1` (stereo not drawn) stands -12.1%; under `Cc1ccc(NC2(C(=O)NCc3c(C)n[nH]c3C)CCCC2)cc1`, 11.6%. With `Cn1ncc2c(=O)[nH]c(CN3CCCC3CCc3ccccc3)nc21` (stereo not drawn) the figure was 19.6%; with `Brc1ccc(NCc2ccc(Cn3ccnc3)cc2)nc1`, -51.4%; with `Cc1cccc(C(=O)N2CCCN(Cc3cnn(C)c3)CC2)n1`, 31.8%.

As for `CC(C)c1ccccc1NC(=O)N1C[C@H]2CC[C@@H](C1)N(C)C2=O`, the INHIBITION is -14.5%. Under `CNC(=O)C1CN(C(=O)c2ccncc2)CCN(S(C)(=O)=O)C1` (stereo not drawn) stands 7.7%; under `CCn1c(C)cc(C(=O)N2C[C@@H](C(=O)O)[C@H](c3ccccc3)C2)c1C`, 35.8%; under `CS(=O)(=O)CCCNC1CCCN(Cc2noc(C3CC3)n2)C1` (stereo not drawn), 19.5%. As for `Cc1cccc(CN2CCCC2c2cccc(CCC(=O)O)n2)c1` (stereo not drawn), the INHIBITION stood at 51.5%. `Cc1ccc(CN2CCC(Cc3nnc(CO)n3C)CC2)cc1C`: the INHIBITION was 4.48%. With `Cc1ccnc(C2CCN(C(=O)CCn3ncc4ccccc43)C2)n1` (stereo not drawn) the figure was 5.11%; with `CC(C)c1noc(CN2CCC(c3ccnn3CCO)CC2)n1`, -24.2%; with `COc1cccc(CN2CCN(c3ccc4nncn4n3)C(C)C2)c1` (stereo not drawn), 83%.

For the molecule `Cc1c(COc2ccccc2)cccc1NC(=O)N1CC[C@H](O)C1`, the INHIBITION is 26.9%. Under `CNc1nc(CNC(=O)Nc2ccc(OC(C)C)cc2C)cs1` stands 57.2%. With `Cc1cc(CNCC2(O)CCOCC2)ccc1F` the figure was 76.8%; with `CC(=O)N(Cc1ncc(C)o1)C1CCN(Cc2ccccc2C#N)C1` (stereo not drawn), 9.64%. With `Cc1noc([C@H]2C[C@H]3OCC[C@H]3N(Cc3cccs3)C2)n1` the figure was 43.9%.

With `COC(=O)CCCNC(=O)N1CCc2c([nH]c3ccc(Cl)cc23)C1`, the INHIBITION was determined as -50%. Under `CC(NC(=O)NCCCN1CCCCCC1)c1nncn1C` (stereo not drawn) stands 30.2%; under `Cc1noc(CNc2cc3c(cc2Cl)NC(=O)CO3)n1`, 3.13%. Turning to `COC(=O)CNC(=O)Cn1ccc2ccc(F)cc21`, the INHIBITION is recorded as 13.9%. Under `CC(C)[C@@H]1CN(C(=O)c2ccsc2)C[C@H]1C(=O)O` stands 30.9%; under `OCCOc1ccc(NCc2cccc3[nH]ccc23)cn1`, 68.2%; under `COc1cccc(CNC(Cc2cccs2)c2nc(C)c(C)s2)c1OC` (stereo not drawn), 42.4%.

Regarding `O=S(=O)(Cc1ccccc1)NCC1CCN(c2cnccn2)CC1`, the INHIBITION worked out at -45.8%.

For `COCC(=O)N1CC[C@H]2O[C@@H](C)C[C@H]2C1`, the INHIBITION came to -1.55%.

Take `Cc1ocnc1C(=O)N(C)[C@@H]1CC[C@@H](n2ccnc2C)[C@@H]1O`: the INHIBITION is 45.9%. With `Cc1cccc(CN(C(=O)NCc2ccccn2)C2CC2)c1` the figure was 19.4%; with `CNC(=O)[C@@]12CCO[C@@H]1CCN(S(=O)(=O)c1cc(C)cc(C)c1)C2`, 54.4%. On to `O=C(NCCN1CCc2ccccc21)c1cc(-c2ccc(O)cc2)n[nH]1`, for which the INHIBITION is given as 68.9%. Under `Cc1cc(C)n(C2CCCN(C(=O)CCc3nccs3)C2)n1` (stereo not drawn) stands 21.6%. Under `CN(C)c1ncc(NC(=O)c2cccc(Nc3cnn(C)c3)c2)cn1` stands 36.5%; under `CCN(CC)C1COc2c(cc(Br)c(C)c2C)C1=O` (stereo not drawn), 47.1%. Regarding `CC(C)c1nn(C)c(Cl)c1CNCC(O)c1cccc(F)c1` (stereo not drawn), the INHIBITION is given as 42%.

For `COc1cccc2c3c(c(=O)[nH]c12)CCO3`, the INHIBITION is reported as 20.9%. Under `CCC[C@@H]1CN(C(=O)c2ccccc2C(C)=O)C[C@H]1N(C)C` stands 8.92%. As for `O=C(Cn1ccc2ccc(Br)cc21)NC[C@@H]1CCCN2CCCC[C@H]12`, the INHIBITION is 37.1%. On to `c1ccc2sc(CN3CCCC3c3noc(C4CC4)n3)nc2c1` (stereo not drawn), for which the INHIBITION worked out at 78%. With `CN1CCOC(CNC(=O)C2(c3cccc(Cl)c3)CC2)C1` (stereo not drawn), the INHIBITION was 0.348%. Regarding `COCCN(CCC#N)Cn1cc(Cl)cn1`, the INHIBITION is listed as 5.29%. Under `COc1cccc(N2CCN(C(=O)CN(C)c3cnccn3)CC2)c1` stands 35.4%; under `CN(C)C(=O)CN1C[C@H]2CC[C@@H](C1)N(Cc1ccccc1OCCO)C2`, 59.7%; under `CN1CCCCC1Cc1nc2c(cc1C(N)=O)CCC2` (stereo not drawn), -107%. Under `Cc1cnc(C(=O)N(C)[C@@H]2CCC[C@@H](Oc3ccccc3)[C@@H]2O)cn1` stands 17.1%; under `COc1ccc(N2CCN(CC(O)c3ccc(C)cc3C)CC2)cc1` (stereo not drawn), 41.6%. Under `Cc1nc(N2CCN(C(=O)c3ccccn3)CC2)c2c(n1)c(C)nn2C` stands 12.6%.
